Source: PubChem (several laboratories)
S1P2 ag – S1P2 receptor agonists, primary screen, cell-based; Sphingosine 1-phosphate receptor 2 (Homo sapiens), O95136; S1P2-expressing cell line, agonist reporter read-out; activation, % at 4.5 µM; 97,000 tested, 0.46% active; in the data active = activation above about 16%;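 also: 0% = vehicle low control and 100% = maximal reference agonist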
GALR2 agonist – GALR2 receptor agonists, primary screen, cell-based; 140,000 tested, 0.48% active; Galanin receptor type 2 (Homo sapiens), O43603; activation, % (no concentration beside the values); GALR2-expressing cells, agonist activation read-out; in the data active = activation above about 5%, passing the limit was not always enough;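 also: 0% = vehicle buffer wells and 100% = reference agonist at full effect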
Target sequence (O43603 whole entry, looked up): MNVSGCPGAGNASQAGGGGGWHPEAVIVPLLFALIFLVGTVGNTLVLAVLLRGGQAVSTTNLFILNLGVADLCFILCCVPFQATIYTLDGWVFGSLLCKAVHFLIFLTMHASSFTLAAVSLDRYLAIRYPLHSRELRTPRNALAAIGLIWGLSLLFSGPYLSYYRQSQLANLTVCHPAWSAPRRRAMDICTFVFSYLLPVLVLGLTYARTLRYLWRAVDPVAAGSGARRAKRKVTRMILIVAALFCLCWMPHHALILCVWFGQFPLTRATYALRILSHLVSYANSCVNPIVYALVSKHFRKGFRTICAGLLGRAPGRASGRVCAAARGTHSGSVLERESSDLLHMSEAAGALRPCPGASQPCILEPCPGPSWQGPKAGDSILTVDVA
GALR2 blocker – GALR2 antagonists in receptor-expressing cells, primary screen; 140,000 tested, 0.39% active; Galanin receptor type 2 (Homo sapiens), O43603; antagonist mode; inhibition, % at 4 µM; in the data active = inhibition above about 27%;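 also: cells stimulated with galanin 1-16 at roughly its EC80; 0% = agonist challenge control and 100% = basal control without agonist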
FAK blocker – FAK kinase inhibitors, primary screen, biochemical; inhibition, %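 (tested at 7 µM)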; Focal adhesion kinase 1 (Homo sapiens), Q05397; biochemical FAK kinase activity assay; 97,000 tested, 0.84% active;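 also: 0% = DMSO and 100% = reference compound high control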
sdo1 growth – growth rescue of sdo1-depleted yeast, primary screen, S. cerevisiae, bone marrow failure model; S. cerevisiae sdo1-depleted JHY4D growth rescue, OD600 30 h; hits give high values; pdr5 snq2 efflux-pump mutant strain; z-score at 10 µM; 140,000 tested, 0.21% active; AID 817, 2007;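 active = z-score above 3 at both the 24 hr and the 30 hr optical density reads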;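 also: z-score against mean and SD of all compound wells on the same plate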
S1P2 blocker – human S1P2 receptor antagonists, primary screen, cell-based. inhibition, % at 5 µM. AID 736, 2007. 97,000 tested, 0.21% active. cell-based S1P2 antagonist assay, inhibition at 5 uM; in the data active = inhibition above about 45%;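 also: CRE beta-lactamase reporter cells expressing human S1P2 stimulated with S1P; 0% = agonist at EC80 alone and 100% = agonist plus reference antagonist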
FAK inh confirm – FAK kinase inhibitors, retest, confirmation, biochemical; shares compounds with FAK blocker; FAK kinase biochemical inhibition assay; inhibition, % at 7 µM; 750 tested, 28% active; AID 794, 2007
* marks the source's active call; other numbers are inactive results; nt = no result given. A selection: hits, their analogues and other compounds. The true share with any hit is near 1.9%. Rule as the data show it, unless noted: active = inhibition above about 19%; inactive = the rest.

SMILES	S1P2 ag	GALR2 agonist	GALR2 blocker	FAK blocker	sdo1 growth	S1P2 blocker	FAK inh confirm
COc1ccc2[nH]c(=O)c(-c3noc(-c4ccccc4)n3)cc2c1	0	0	4	59*	-0.7	-7	36*
N#Cc1c(-c2ccco2)cc(-c2ccccn2)nc1N	3	-1	3	11	0.37	-35	nt
O=C(COC(=O)C1CC2C=CC1C2)NCc1ccco1 (stereo not given)	0	1	-8	30*	-0.26	7	3
O=C(O)COc1ccc2occ(C(=O)c3ccccc3)c2c1	-1	-3	-5	-2	0.12	-17	nt
CC1(C)CC2(CC(c3ccccc3)Oc3cc(O)ccc32)NC(=S)N1 (stereo not given)	nt	-1	-6	nt	1.3	nt	nt
CC1CCCCN1CC(=O)Nc1sc2c(c1C#N)CCC2 (stereo not given)	-3	1	-13	-2	-0.05	-2	nt
Cc1ccc(Nc2nnc(SCC(=O)NCCN3C(=O)CSC3=O)s2)cc1C	nt	0	13	nt	1	nt	nt
COc1ccc(Br)cc1CN1CCCC(C(=O)N2CCCCC2)C1 (stereo not given)	-2	-2	-7	1	-0.14	-3	nt
COc1ccc(NC(=O)COC(=O)CNS(=O)(=O)c2ccc(F)c(F)c2F)cc1OC	nt	1	-6	nt	1.4	nt	nt
CCN(CC)c1ncnc2ccc(Br)cc12	-6	-2	-4	45*	0.03	-109	18
CC1CCN(S(=O)(=O)c2ccc(NC(=O)Cn3nnc(-c4ccccc4F)n3)cc2)CC1	-3	0	-6	19*	-0.17	-1	8
COc1ccc(C2=NOC(C(=O)NCc3cccs3)C2)cc1OC (stereo not given)	-3	-1	-5	-1	1.5	-11	nt
c1ccc(-c2nc(N3CCCCC3)nc3ccccc23)cc1	3	1	-2	0	-1.5	-19	nt
COc1ccc(-c2cn[nH]c2N)cc1	-3	-1	0	6	1.4	-15	nt
CCCC(=O)Nc1cccc(NC(=O)c2cccc([N+](=O)[O-])c2C)c1	nt	0	8	nt	1.8	nt	nt
COc1ccc(C2C(C#N)=C(N)Oc3c2sc2nc(C)cc(C)c32)cc1 (stereo not given)	1	-2	9	29*	-0.52	-37	10
CCOC(=O)c1cccc2c1-c1ccccc1/C2=N/O	-5	0	2	49*	-1.6	-2	26*
CCOc1ccc2nc(SCC(=O)N3CCCCCC3)c(C#N)cc2c1	0	0	-9	25*	-2	-14	9
CN(C)c1ccc(/C=C(/NC(=O)c2ccccc2)C(=O)N/N=C/c2ccc([N+](=O)[O-])c(O)c2)cc1	-8	0	-14	20*	0.76	9	5
CC(C)(CSc1nncn1N)NS(=O)(=O)c1ccc(Cl)cc1	0	-4	-9	1	0.1	-10	nt
CCCCN(CCCC)c1cc(C)nc(-c2ccccc2O)n1	-6	-3	-5	-1	1.4	-5	nt
O=C(CSc1nnc(COc2cccc3cccnc23)o1)N1CCc2ccccc21	-11	0	-6	20*	0.42	21	8
CCOC(=O)c1ccc(NC(=O)CN2C(=O)CSC(C)C2=O)cc1 (stereo not given)	nt	0	-3	nt	1.5	nt	nt
COC(=O)C1=C(C)NC2=C(C(=O)CCC2)C1c1ccsc1 (stereo not given)	-2	-1	5	4	0.01	22	nt
Nc1nc(SCC(=O)Nc2c(Br)cc([N+](=O)[O-])cc2Br)n[nH]1	nt	-3	3	nt	0.88	nt	nt
SMILES	S1P2 ag	GALR2 agonist	GALR2 blocker	FAK blocker	sdo1 growth	S1P2 blocker	FAK inh confirm
O=C(OCC(=O)N1CCN(C(=O)c2ccco2)CC1)c1cc(-c2ccc(Cl)c(Cl)c2Cl)nc2ccccc12	-2	-2	-4	35*	-1.2	-34	19*
COc1ccc(-c2[nH]ncc2/C=N\NS(=O)(=O)c2ccccc2)cc1OC	-2	-3	-2	22*	2	-23	15
Cn1nnnc1SCC(=O)N1c2ccccc2Sc2ccccc21	2	-1	-5	2	0.14	15	nt
COc1cc(NC(=O)CSc2ncnc3c2cnn3Cc2ccccc2)cc(OC)c1	-3	-1	0	0	-0.08	12	nt
O=C(/C=C/c1ccco1)Nc1ccccn1	nt	0	-4	nt	0.59	nt	nt
CCOC(=O)C1=C(c2ccccc2)N=c2s/c(=C\c3cc(OC)c(OC)c(OC)c3)c(=O)n2C1c1cccs1 (stereo not given)	-1	-3	2	-1	-0.6	1	nt
Cc1nn2c(c1-c1ccccc1)NC1=C(C(=O)CCC1)C2c1ccccc1 (stereo not given)	-9	-3	4	25*	1	9	22*
c1nc(N2CCCCCC2)c2[nH]cnc2n1	nt	0	-4	nt	-0.14	nt	nt
Cc1nc(S(=O)(=O)NC2CCCCC2)c(C#N)c(C)c1Cl	-3	0	-1	-1	0.4	-15	nt
COCCCNc1c2c3c(cccc3[nH]c1=O)C(=O)c1ccccc1-2	-6	-3	16	20*	-0.45	-11	10
CCCCC(=O)Nc1sc2c(c1C(N)=O)CCC2	-3	-2	3	20*	-0.39	-7	12
CC(C(=O)O)N1C(=O)/C(=C/c2cccn2C)SC1=S (stereo not given)	nt	-1	-6	nt	2	nt	nt
O=C(OCC(=O)N1CCN(C(=O)c2ccco2)CC1)c1cc(-c2ccco2)nc2ccccc12	-9	-3	1	69*	-0.49	10	17
O=C(COc1ccc(S(=O)(=O)N2CCCC2)cc1)NCCC1=CCCCC1	-2	-2	-7	23*	-0.69	6	1
CCCOc1ccc(N)cc1N	-9	-2	-1	22*	-0.02	18	0
CCOC(=O)c1ccc2ncc(C(=O)OCC)c(NCc3ccco3)c2c1	-6	-1	0	23*	-1.1	-16	9
CCNC(=O)c1cc2c(=O)n3cccc(C)c3nc2n(CCc2ccccc2)c1=N	-4	0	4	-1	0.58	0	nt
COCCNCC(=O)Nc1ccccc1Sc1ccccc1	nt	-1	-2	nt	0.56	nt	nt
Nc1nnnn1/N=C/c1ccccc1OCc1ccc(Cl)cc1Cl	-2	-1	-10	29*	-1.3	6	4
Cc1cc(C)c(NC(=O)CC(C)(C)C)c(Cl)c1	-6	-2	10	73*	1.3	8	2
Oc1ccc(Br)cc1/C=N/n1cnc2ccccc21	-3	-2	9	19*	-2.4	20	6
CCN1C=CC(=C2C(=O)c3ccccc3C2=O)C=C1	1	-2	-12	36*	0.56	24	11
